# Measurements published in PubChem BioAssay (NCI).
# The panel holds about 83,000 compounds, 20% with a hit somewhere; the sample as a whole holds those more often.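 Growth was measured after 48 h exposure to one concentration of compound in 96-well plates. Values under 10 count as active.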 Unmarked numbers belong to inactive results. The source made the active and inactive calls.
# Key:
# Assay in all cases: NCI-60 one-dose screen, 48 h (100 = growth as untreated, 0 = no growth, -100 = all killed)
# Details in all cases: 10 µM unless noted
# SR leukemia = system: SR leukemia
# RPMI-8226 leukemia = system: RPMI-8226 leukemia
# OVCAR-8 ovarian = system: OVCAR-8 ovarian
# OVCAR-5 ovarian = system: OVCAR-5 ovarian
# OVCAR-4 ovarian = system: OVCAR-4 ovarian
# SK-OV-3 ovarian = system: SK-OV-3 ovarian
# IGROV1 ovarian = system: IGROV1 ovarian
# OVCAR-3 ovarian = system: OVCAR-3 ovarian
# HS 578T breast = system: HS 578T breast
# T-47D breast = system: T-47D breast
# BT-549 breast = system: BT-549 breast
# MDA-MB-435 melanoma = system: MDA-MB-435 melanoma
# SW-620 colon = system: SW-620 colon
# MCF7 breast = system: MCF7 breast
# HCT-116 colon = system: HCT-116 colon
# HCC-2998 colon = system: HCC-2998 colon
# KM12 colon = system: KM12 colon
# NCI/ADR-RES ovarian = system: NCI/ADR-RES ovarian
SMILES,growth (SR leukemia),growth (RPMI-8226 leukemia),growth (OVCAR-8 ovarian),growth (OVCAR-5 ovarian),growth (OVCAR-4 ovarian),growth (SK-OV-3 ovarian),growth (IGROV1 ovarian),growth (OVCAR-3 ovarian),growth (HS 578T breast),growth (T-47D breast),growth (BT-549 breast),growth (MDA-MB-435 melanoma),growth (SW-620 colon),growth (MCF7 breast),growth (HCT-116 colon),growth (HCC-2998 colon),growth (KM12 colon),growth (NCI/ADR-RES ovarian)
Oc1ccc(-c2nnc3c4[nH]ccc4ncn23)cc1,82.4%,97.7%,99.6%,113%,102%,99.7%,84%,107%,95%,93.4%,89.2%,97.5%,108%,92.1%,88.8%,105%,104%,–
COc1ccc(NC(=O)Cn2c(=O)sc3c(-c4ccc(Cl)cc4)cc(-c4ccc(Cl)cc4)nc32)cc1,63.3%,116%,107%,111%,98.3%,102%,92.3%,–,108%,79.9%,87.6%,102%,99.6%,89.2%,88.1%,104%,99.7%,89.2%
CCCCCCCCN=C(NCCCCCCCC)SCc1cccc2ccccc12,-34.6% (active),-42.1% (active),-92.5% (active),-84.2% (active),-91.7% (active),-96.3% (active),-55.5% (active),-97.9% (active),-55.3% (active),-97.5% (active),-74.8% (active),-95.6% (active),-91.6% (active),-88.9% (active),-83.3% (active),-96.4% (active),-94.1% (active),–
O=C(CCl)Nc1ccc2c(c1)C(=O)c1ccccc1C2=O,-10.3% (active),-59.1% (active),-27.3% (active),18.6%,36.8%,54.5%,-15.6% (active),-87.1% (active),51.8%,–,-45.3% (active),13.1%,-78.6% (active),-25% (active),-28.6% (active),69%,54.9%,14.2%
Cc1ccc(C(=O)CC(=O)C(F)(F)C(F)(F)C(F)(F)F)s1,99.5%,102%,104%,96.1%,112%,104%,108%,107%,105%,–,103%,99%,103%,105%,110%,105%,112%,105%
N#CCCn1cnc2c(N)ncnc21,98%,101%,96.5%,98.4%,107%,99.6%,125%,109%,99.5%,–,103%,102%,102%,97.1%,–,113%,106%,109%
CC(C)c1ccc2c(c1)CCC1C2CCCC1(C)NCc1ccccc1 (stereo unspecified),0.88% (active),-35.2% (active),91.5%,53.5%,67.7%,86.4%,84.2%,80.4%,–,12.8%,106%,18.2%,3.49% (active),75.5%,60.3%,-91.3% (active),23.1%,62.7%
COc1ccc2nc3ccccc3c(NCc3ccc(C)cc3)c2c1,-12.7% (active),-46.2% (active),28.7%,34%,18.5%,52.7%,17.2%,46.9%,42.7%,–,51.6%,42.2%,18.5%,3.43% (active),8.58% (active),-57.9% (active),37.3%,23.8%
CCOC(=O)C(CCCCC(NC(C)=O)(C(=O)OCC)C(=O)OCC)(NC(C)=O)C(=O)OCC,99.8%,103%,107%,103%,107%,96.9%,106%,–,104%,89.4%,107%,104%,104%,98.3%,105%,109%,100%,98.4%
CC(CN1CCN(CC(C)Nc2ccnc3cc(Cl)ccc23)CC1)Nc1ccnc2cc(Cl)ccc12 (stereo unspecified),-44.1% (active),-32.2% (active),6.74% (active),57.2%,3.26% (active),97.2%,28.2%,-7.9% (active),9.67% (active),–,10.8%,-45.4% (active),5.03% (active),10.6%,-83.2% (active),-5.03% (active),19.8%,–
COc1cccc(C2C(C#N)=C(N)Oc3cc4c(cc32)OCO4)c1 (stereo unspecified),17.8%,23.8%,24.9%,31.1%,40.5%,0.748% (active),21.6%,-38.6% (active),27.8%,–,24%,-12.3% (active),26.9%,13.2%,5.12% (active),21.8%,0.487% (active),5.77% (active)
ClCc1c(Cl)c(Cl)c(Cl)c(CCl)c1Cl,4.07% (active),18.4%,49.5%,118%,-66.2% (active),113%,4.3% (active),-94.5% (active),89.3%,-71.5% (active),87.5%,52.2%,-82.2% (active),-4.94% (active),-76.8% (active),88.6%,24.8%,–
O=C1SCN(Cc2ccccc2)CN1Cc1ccccc1,8.82% (active),43.7%,90.7%,105%,109%,107%,97.2%,105%,95.5%,–,131%,73.3%,34.3%,22.1%,70.5%,115%,32.4%,100%
COc1ccc(C2c3cccn3-c3ccccc3N2C(C)=O)cc1 (stereo unspecified),74%,85.5%,125%,99.3%,126%,101%,74.3%,95.3%,–,103%,95.4%,57%,85.5%,116%,97.8%,90.4%,80.2%,91.2%
CCOC(=O)c1ccc2c(c1)nc(-c1ccc(Cl)cc1)n2-c1cc(C(C)(C)C)[nH]n1,-22.3% (active),75.6%,70.1%,60.5%,63.5%,18.9%,42.3%,13.5%,53.9%,–,16.8%,-31.2% (active),42.1%,9.39% (active),8.57% (active),56.1%,29.9%,4.4% (active)
O=C(c1ccccc1)c1cccc(C(Br)Br)c1,43.8%,84.4%,93.7%,125%,95.4%,94%,70.5%,97.5%,94.5%,88.4%,99.4%,30.9%,66.3%,65.6%,65.9%,94%,–,–
CC(=O)c1ccc(Br)c([N+](=O)[O-])c1,94.5%,96.6%,107%,119%,114%,109%,109%,124%,90.7%,104%,99.7%,101%,120%,94.1%,96.9%,109%,107%,–
